Screens deposited in PubChem by Fisher Drug Discovery Resource Center.
hcGAS lum = inhibitors of human cGAS; Q8N884; recombinant h-cGAS, ATP depletion, Kinase-Glo luminescence; inhibition, % at 12.5 µM; actives 0.081% (n = 290,000); AID 1259398
Target sequence (Q8N884 whole entry, looked up): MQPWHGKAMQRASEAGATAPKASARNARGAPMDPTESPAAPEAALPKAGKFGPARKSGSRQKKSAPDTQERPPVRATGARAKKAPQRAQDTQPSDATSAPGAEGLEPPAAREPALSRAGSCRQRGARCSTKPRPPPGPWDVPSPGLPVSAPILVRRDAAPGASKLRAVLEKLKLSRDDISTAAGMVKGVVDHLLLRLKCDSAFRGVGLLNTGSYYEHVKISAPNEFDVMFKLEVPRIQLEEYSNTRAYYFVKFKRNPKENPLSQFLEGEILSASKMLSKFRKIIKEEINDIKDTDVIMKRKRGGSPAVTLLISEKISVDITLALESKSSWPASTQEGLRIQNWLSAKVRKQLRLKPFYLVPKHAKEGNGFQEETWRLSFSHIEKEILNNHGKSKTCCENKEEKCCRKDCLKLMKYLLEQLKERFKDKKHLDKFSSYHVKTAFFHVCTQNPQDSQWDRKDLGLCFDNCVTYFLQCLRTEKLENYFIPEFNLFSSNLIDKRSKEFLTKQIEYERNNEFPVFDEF
mcGAS inh = blocks mouse cGAS activity. AID 1259399. recombinant cGAS, Kinase-Glo ATP depletion luminescence. actives 0.15% (n = 160,000). inhibition, % at 12.5 µM. Q8C6L5
NPYLR7 agonist = mosquito NPYLR7 agonism; HEK293T NPYLR7/Galpha15, GCaMP6s calcium fluorescence; activation, % at 10 µM; actives 0.15% (n = 270,000); in the data active = activation above about 40%
Large screens that a line does not name were inactive. An excerpt weighted towards active compounds, which were near 0.28% of everything screened. Cut-off read from the data, not from the text of the source, unless noted: active = inhibition above about 40%; inactive = the rest.

CCOc1ccccc1NC(=O)N1CC(=O)N2CCc3c(F)cccc3C2C1 (stereo unspecified)	none
C=CCn1c(O)c(C=Nc2ccccc2)sc1=S	none
O=c1cc(O)c2ccc(O)cc2o1	none
Cc1ccccc1CNc1ncnc2c1ncn2C1OC(CO)C(O)C1O (stereo unspecified)	NPYLR7 agonist 78
O=C1NC(=NC2CCCC2)SC1=Cc1cc([N+](=O)[O-])ccc1N1CCCC1	none (no result: mcGAS inh)
CCSCCNC(=O)c1ccc(-c2cc(-c3cccc4c3OCCO4)[nH]n2)cc1	none
Clc1ccc2nc(N/N=C\c3ccc4cccnc4c3)nc(-c3ccccc3)c2c1	none
N#Cc1cccc(C(=O)N2CCN(C(c3ccccc3)c3ccccc3)CC2)c1	none
CCC(CC)NC(=O)CN1c2cccc3cccc(c23)S1(=O)=O	none (no result: mcGAS inh)
Cc1nc(Sc2nnc3ccccn23)c2c3c(sc2n1)CCCC3	NPYLR7 agonist 43.2
CCN(CC(=O)Nc1c(-c2ccccc2)c(C)nn1-c1ccccc1C)C(=O)Nc1ccc(F)c(Cl)c1	none
COc1ccc(OC)c(CCNc2nc3cnc(-c4cc(OC)c(OC)c(OC)c4)cc3n2C)c1	NPYLR7 agonist 70
O=C(CCn1c(=O)[nH]c2ccccc2c1=O)NCCc1ccccc1Cl	none (no result: mcGAS inh)
O=C(C(c1ccccc1)n1cccc1)N1CCN(c2ncccn2)CC1 (stereo unspecified)	none (no result: mcGAS inh)
CNC(=O)c1cnc(/C=C/c2cc(OC)c3c(c2)OCCO3)s1	none (no result: mcGAS inh)
CC(=O)N1CCc2c(sc(NC(=O)C3=COCCO3)c2-c2nc3ccccc3s2)C1	none (no result: mcGAS inh)
COC(=O)C1=C(C)NC(C)=C(C(=O)OC)C1c1ccccc1[N+](=O)[O-]	mcGAS inh 50.9
CN1CCCc2cc(C(C#N)N3CCOCC3)ccc21 (stereo unspecified)	none (no result: mcGAS inh)
N#CC(C(=S)Nc1ccccc1F)c1nc2ccccc2s1 (stereo unspecified)	none (no result: mcGAS inh)
NC(=O)CN1c2cccc3cccc(c23)S1(=O)=O	NPYLR7 agonist 106 (no result: mcGAS inh)
Cc1ccc(S(=O)(=O)Nc2cc(-c3ccco3)nn2C2CCS(=O)(=O)C2)cc1C (stereo unspecified)	none
Cc1ccc(NC2C=CS(=O)(=O)C2)cc1C (stereo unspecified)	NPYLR7 agonist 110.3
COc1ccc(CN2CCN(Cn3nnc4ccccc4c3=O)CC2)cc1F	none (no result: mcGAS inh)
Cc1nc(C(=O)NCc2cccnc2N(C)C)cs1	none (no result: mcGAS inh)
O=C(CSc1cn(CC(=O)N2CCCCCC2)c2ccccc12)NC1CCCC1	NPYLR7 agonist 42.3
CC(C)[C@H]1CC[C@H](C)C[C@@H]1OCC(=O)N1CCC(c2ccccc2)CC1	none
CCn1c(O)c(C=Nc2c(C#N)c(C)c(C)n2C2CCCCC2)c(=O)n(CC)c1=S	NPYLR7 agonist 69.0
CC(=O)N1CCN(CC(=O)N2N=C(c3ccccc3F)CC2c2ccc(Cl)cc2)CC1 (stereo unspecified)	none
CCOC(=O)c1cnc2cc3c(cc2c1Cl)OCO3	none (no result: mcGAS inh)
CC(C)c1ccc(S(=O)(=O)N=C2C=C(Cl)C(=O)c3ccccc32)cc1	none (no result: mcGAS inh)
CCOC(=O)C1=C(C)NC(C)=C(C(=O)OCC)C1c1cc(Cl)ccc1OC(F)F	NPYLR7 agonist 50
COC(=O)c1cnc(/C=C/c2cc(C)c(O)c(C)c2)s1	NPYLR7 agonist 46 (no result: mcGAS inh)
Cc1nn(-c2ccccc2)c(C)c1C1C(=O)NCCN1C(=O)Nc1ccccc1F (stereo unspecified)	none (no result: mcGAS inh)
COc1ccc(CCNC(=O)c2ccccc2N2CCC(NC(=O)c3ccco3)CC2)cc1OC	mcGAS inh 78
Nc1nc(Cl)nc2c1ncn2[C@@H]1O[C@H](COP(=O)(O)OP(=O)(O)OP(=O)(O)O)[C@H](O)C1O (stereo partly specified)	NPYLR7 agonist 129
CCC(NC(=O)c1cccc(OC)c1OC(F)F)c1ccc(Cl)cc1 (stereo unspecified)	none (no result: mcGAS inh)
O=C(CC1COCCN1)NCCc1cnn(-c2ccccc2)c1 (stereo unspecified)	none (no result: mcGAS inh)
O=C(O)CN1C(=O)/C(=C2\SC(=S)NC2=O)c2ccccc21	mcGAS inh 103
Nc1ccc(Oc2cc(N)cc(Oc3ccccc3)c2)cc1	NPYLR7 agonist 74
CC1CCN(Cc2nc3c(c(=O)n(C)c(=O)n3C)n2CCCO)CC1	none
CCOC(=O)Cc1c(C)n2nc(C)cc2[nH]c1=O	hcGAS lum 58 (no result: mcGAS inh)
COc1ccc(CN2C(=O)c3ccccc3C2=O)cc1F	none (no result: mcGAS inh)
CC1CN(c2cc(Oc3ccccc3Cl)ncn2)CCN1C(=O)COc1ccccc1 (stereo unspecified)	none
Cc1nn(-c2ccc(Cl)cc2)cc1C(=O)NC1CC(=O)N(C)C1 (stereo unspecified)	none
O=C1/C(=C/c2cc3ccccc3o2)Oc2cc(O)ccc21	NPYLR7 agonist 49 (no result: mcGAS inh)
CC(C)NC(=O)C(C#N)=Cc1ccc(Cl)cc1Cl	none
CCCCCCCCCCCCNC(=O)c1c(O)c2ccccc2[nH]c1=O	hcGAS lum 44.7
COCc1ccccc1C(=O)N1CCN(CC(F)(F)F)C(C)(C)C1	none
CC(=O)c1cccc(NS(=O)(=O)c2cc(C(=O)Nc3ccccc3C)ccc2C)c1	none
CCOC(=O)Cn1c(=NC(=O)c2ccc([N+](=O)[O-])cc2)sc2ccccc21	none (no result: mcGAS inh)
CCC(C)[n+]1c(C)cc(C=C2Sc3ccccc3N2CC)cc1C (stereo unspecified)	NPYLR7 agonist 78 (no result: mcGAS inh)
O=P1(Nc2ccc(-c3ccccc3)cc2)C=C(c2ccccc2)OC(c2ccccc2)=C1	none (no result: mcGAS inh)
Cc1cc(C)cc(N2C(=O)CSC2c2ccc(NC(=O)CCl)cc2)c1 (stereo unspecified)	none
CCOC(=O)c1ccccc1N1C(=O)/C(=C\c2ccncc2)N(C)C1=S	none
COc1c(O)cc2c(=O)oc3c(OC)c(O)cc4c(=O)oc1c2c34	hcGAS lum 75.3
CC1(C)CC[C@]2(C)CC[C@]3(C)C(=CCC4[C@@]5(C)CC[C@H](O)C(C)(C)C5CC[C@]43C)C2C1 (stereo partly specified)	none (no result: NPYLR7 agonist)
O=C(NC(Cc1ccccc1)c1ccccc1)c1csc(CSc2nnc(-c3ccco3)n2-c2ccc(Cl)cc2)n1 (stereo unspecified)	none
CCN1CCc2c(sc(N)c2-c2nc3ccccc3s2)C1	none (no result: mcGAS inh)
COc1ccc(N=C(N)N)cc1	none (no result: mcGAS inh)
O=C(Nc1ccccc1F)c1ccc2c(c1)S(=O)(=O)Nc1ncnn1-2	none
CCOC=C(C#N)c1nc(C)cs1	NPYLR7 agonist 83.7 (no result: mcGAS inh)
Cc1ccc(NC(=O)N2CCN(c3ccc(-c4ccccc4C)nn3)CC2)cc1C	none (no result: NPYLR7 agonist)
Cc1ccc(F)cc1CC(=O)NC1C=CS(=O)(=O)C1 (stereo unspecified)	none
CC(C)N1CCc2c(sc(NC(=O)c3ccnn3C)c2-c2nc3ccccc3s2)C1	none (no result: NPYLR7 agonist)
CNC(=O)CSc1cn(CC(=O)N2CCCCCC2)c2ccccc12	none
COCC(=O)Nc1ccc(N(C)C)c(CN(CC2CC2)C(=O)c2ccccc2Cl)c1	none
CC(=O)Nc1cccc(NC(=O)CSc2nc3c(-c4ccccc4)c(C)nn3c(=O)[nH]2)c1	none
O=C(CN1CCCCCC1=O)OCc1csc(-c2ccco2)n1	none (no result: mcGAS inh)
CC(=O)Nc1sc2c(c1-c1nc3ccccc3s1)CCN(Cc1ccccc1)C2	NPYLR7 agonist 197
NC(=O)CSc1ccc(NC(=O)C2CC2)nn1	none (no result: mcGAS inh)
